# Measured values taken from PubChem BioAssay.
# Activity calls are given as the source filed them.
# What was measured:
# [1] = test system: Plasmodium falciparum Sir2 (PF13_0152, Sir2A); test: Plasmodium falciparum Sir2A binding compounds – biochemical, small-molecule microarray, 635 nm fluorescence, primary screen (AID 1098); conditions: fluorescence 635 nm, higher = more signal;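 note: score merges spot fluorescence intensity with its signal-to-noise ratio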
# [2] = probe aDKK1 binding to arrayed compounds – biochemical, biotinylated probe, 635/667 nm fluorescence, primary screen (AID 1099); conditions: small-molecule microarray, higher = more signal;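 note: score merges 667nm spot fluorescence with signal to noise across triplicate slides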
# [3] = probe aCHRDL2 binding to arrayed compounds – biochemical, biotinylated probe, 635/667 nm fluorescence, primary screen (AID 1100); conditions: small-molecule microarray, higher = more signal
# [4] = change in splice reporter luminescence, either direction, cell-based, HEK293, spliceosome inhibition project, primary screen (AID 1101); conditions: HEK293 splicing luciferase reporter, 24 h, higher = more signal, called active from +8 up or from −8 down;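 note: HEK293 cells carrying a splicing-competent luciferase reporter gene; test concentration not given here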
# [5] = target: Fibroblast growth factor 10 (Homo sapiens) (UniProt O15520); test: compounds binding fibroblast growth factor 10 – biochemical, small-molecule microarray, 635 nm fluorescence, primary screen (AID 1102); conditions: FGF10 binding, fluorescence 635 nm, higher = more signal
# [6] = test system: glycogen synthase kinase-3 (GSK3A per assay name; protocol says GSK3B); test: compounds binding glycogen synthase kinase-3 – biochemical, small-molecule microarray, 635 nm fluorescence, GSK3A, primary screen (AID 1103); conditions: fluorescence 635 nm, higher = more signal; note: the record names both GSK3A and GSK3B
# [7] = target: Epidermal growth factor receptor (Homo sapiens) (UniProt P00533); test: compounds binding epidermal growth factor receptor – biochemical, small-molecule microarray, 635 nm fluorescence, primary screen (AID 1104); conditions: EGFR binding, higher = more signal;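 note: score merges 667 nm emission intensity with spot signal to noise over triplicate slides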
# [8] = target: Follistatin-related protein 3 (Homo sapiens) (UniProt O95633); test: compounds binding follistatin-related protein 3 – biochemical, small-molecule microarray, 635 nm fluorescence, primary screen (AID 1105); conditions: FSTL3 binding, higher = more signal;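 note: score merges emission near 667 nm and signal to noise per printed spot across three slides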
# [9] = target: Dickkopf-related protein 1 (Homo sapiens) (UniProt O94907); test: small molecules binding DKK1 protein – biochemical, small-molecule microarray, 635 nm fluorescence scan, primary screen (AID 1106); conditions: higher = more signal;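 note: score merges emission near 667 nm with signal to noise over three replicate slides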
# [10] = test system: Inhibin beta A chain (activin A); test: small molecules binding activin A – biochemical, small-molecule microarray, 635 nm fluorescence scan, primary screen (AID 1107); conditions: INHBA, higher = more signal;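 note: mouse activin A protein probed at 4.33 µg/mL on printed slides; score merges bound-protein fluorescence near 667 nm with spot signal-to-noise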
# [11] = test system: Human papillomavirus type 1a protein E7 (residues 44-93); test: small molecules binding HPV E7 44-93 – biochemical, small-molecule microarray, residues 44-93, 635 nm fluorescence, primary screen (AID 1108); conditions: fluorescence 635 nm, higher = more signal;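 note: E7 fragment applied at 1 µg/mL in TBST for 1 h at 4 C; score combines spot fluorescence with its signal to noise ratio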
# [12] = hepatitis C replication reporter changes, two-sided – Huh7 cells, luciferase reporter, HCV replication inhibitor project, primary screen (AID 1109); conditions: Huh7 HCV replicon luciferase reporter, 48 h; higher = more signal;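 note: huh7 hepatoma cells harbouring a luciferase neomycin HCV replicon reporter; luciferase luminescence as measure of HCV replicon replication; test concentration not given here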
# [13] = target: Left-right determination factor 2 (Homo sapiens) (UniProt O00292); test: small molecules binding LEFTY2 protein – biochemical, small-molecule microarray, 635 nm fluorescence scan, primary screen (AID 1110); conditions: higher = more signal
# [14] = target: Calmodulin-1 (Homo sapiens) (UniProt P0DP23); test: small molecules binding calmodulin-1 with EGTA – biochemical, small-molecule microarray, Cy5-labelled CALM1, profiling panel (AID 1111); conditions: Cy5-CALM1 binding fluorescence, higher = more signal;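 note: labelled calmodulin applied in Tris saline Tween buffer holding calcium plus EGTA and DTT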
# [15] = target: Calmodulin-1 (Homo sapiens) (UniProt P0DP23); test: small molecules binding Ca-loaded calmodulin-1 – biochemical, small-molecule microarray, Cy5-labelled CALM1, plus calcium, artefact control for SMM control-protein annotation, profiling panel (AID 1112); conditions: Cy5-CALM1 binding fluorescence, higher = more signal;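 note: score merges spot fluorescence with signal to noise from triplicate slides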
# [16] = probe aWnt5a binding to arrayed compounds – biochemical, biotinylated probe, 635/667 nm fluorescence, primary screen (AID 1113); conditions: small-molecule microarray, higher = more signal;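 note: score merges 667 nm fluorescence intensity with signal-to-noise per printed feature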
# [17] = probe aShh binding to arrayed compounds – biochemical, biotinylated probe, 635/667 nm fluorescence, primary screen (AID 1114); conditions: small-molecule microarray, higher = more signal;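 note: probe is biotin-labelled aShh protein from a stem cell growth factor screen; measures binding of labelled protein to compounds printed on the slide; score merges feature fluorescence at 667 nm with signal-to-noise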
# [18] = probe aNog binding to arrayed compounds – biochemical, biotinylated probe, 635/667 nm fluorescence, primary screen (AID 1115); conditions: small-molecule microarray, higher = more signal;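 note: probe is biotinylated aNog protein used at 0.15 µg/mL for 1 h at 4 C; z-score combines 667 nm fluorescence of each spot with its signal to noise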
# [19] = target: Torsin-1A-interacting protein 1 (Homo sapiens) (UniProt Q5JTV8); test: compound microarray binding of lysate hLAP1 – cell lysate, small-molecule microarray, COS7 lysate, 635/667 nm fluorescence, primary screen (AID 1116); conditions: 635 nm fluorescence, higher = more signal
# [20] = target: Alpha-bungarotoxin (Bungarus multicinctus) (UniProt P60615); test: compounds binding labelled alpha-BTX control protein – biochemical, small-molecule microarray, Alexa647 label, 635/667 nm fluorescence, artefact control for SMM control protein annotation, profiling panel (AID 1117); conditions: alpha-BTX-A647 binding fluorescence, higher = more signal
# Alpha-bungarotoxin (Bungarus multicinctus), sequence (P60615 whole entry, looked up): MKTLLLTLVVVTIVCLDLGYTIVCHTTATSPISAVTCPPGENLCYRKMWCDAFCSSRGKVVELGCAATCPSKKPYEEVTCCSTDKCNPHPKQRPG
# Follistatin-related protein 3 (Homo sapiens), sequence (O95633 whole entry, looked up): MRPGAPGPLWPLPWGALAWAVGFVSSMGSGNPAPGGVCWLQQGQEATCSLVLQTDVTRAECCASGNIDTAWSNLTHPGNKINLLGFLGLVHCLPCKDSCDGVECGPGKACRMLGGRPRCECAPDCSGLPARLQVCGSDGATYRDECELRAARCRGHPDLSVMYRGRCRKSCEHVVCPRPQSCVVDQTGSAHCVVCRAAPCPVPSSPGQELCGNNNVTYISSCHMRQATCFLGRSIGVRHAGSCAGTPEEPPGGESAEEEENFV
# Left-right determination factor 2 (Homo sapiens), sequence (O00292 whole entry, looked up): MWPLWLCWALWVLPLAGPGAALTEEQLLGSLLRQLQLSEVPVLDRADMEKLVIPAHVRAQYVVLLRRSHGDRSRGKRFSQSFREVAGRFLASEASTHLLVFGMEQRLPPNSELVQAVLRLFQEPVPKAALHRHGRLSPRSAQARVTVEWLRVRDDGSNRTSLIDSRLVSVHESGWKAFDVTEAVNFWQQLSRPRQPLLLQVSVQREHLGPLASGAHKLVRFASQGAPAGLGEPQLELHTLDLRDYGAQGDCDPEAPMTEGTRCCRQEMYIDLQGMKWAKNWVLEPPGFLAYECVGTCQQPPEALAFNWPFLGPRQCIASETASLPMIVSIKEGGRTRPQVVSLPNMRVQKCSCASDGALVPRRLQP
# Fibroblast growth factor 10 (Homo sapiens), sequence (O15520 whole entry, looked up): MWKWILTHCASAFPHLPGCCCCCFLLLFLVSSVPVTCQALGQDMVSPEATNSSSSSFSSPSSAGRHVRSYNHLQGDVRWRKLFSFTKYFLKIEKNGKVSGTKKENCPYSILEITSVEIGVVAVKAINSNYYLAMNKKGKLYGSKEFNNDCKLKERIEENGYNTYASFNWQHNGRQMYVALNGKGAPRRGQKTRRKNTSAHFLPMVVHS
# Dickkopf-related protein 1 (Homo sapiens), sequence (O94907 whole entry, looked up): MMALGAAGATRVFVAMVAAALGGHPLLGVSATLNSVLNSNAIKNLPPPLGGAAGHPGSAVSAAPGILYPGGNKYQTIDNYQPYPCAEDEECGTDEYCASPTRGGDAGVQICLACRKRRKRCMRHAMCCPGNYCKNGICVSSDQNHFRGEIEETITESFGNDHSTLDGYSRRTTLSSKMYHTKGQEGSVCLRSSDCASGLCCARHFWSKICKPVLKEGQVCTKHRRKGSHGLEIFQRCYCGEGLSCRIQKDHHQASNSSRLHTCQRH
# Torsin-1A-interacting protein 1 (Homo sapiens), sequence (Q5JTV8 whole entry, looked up): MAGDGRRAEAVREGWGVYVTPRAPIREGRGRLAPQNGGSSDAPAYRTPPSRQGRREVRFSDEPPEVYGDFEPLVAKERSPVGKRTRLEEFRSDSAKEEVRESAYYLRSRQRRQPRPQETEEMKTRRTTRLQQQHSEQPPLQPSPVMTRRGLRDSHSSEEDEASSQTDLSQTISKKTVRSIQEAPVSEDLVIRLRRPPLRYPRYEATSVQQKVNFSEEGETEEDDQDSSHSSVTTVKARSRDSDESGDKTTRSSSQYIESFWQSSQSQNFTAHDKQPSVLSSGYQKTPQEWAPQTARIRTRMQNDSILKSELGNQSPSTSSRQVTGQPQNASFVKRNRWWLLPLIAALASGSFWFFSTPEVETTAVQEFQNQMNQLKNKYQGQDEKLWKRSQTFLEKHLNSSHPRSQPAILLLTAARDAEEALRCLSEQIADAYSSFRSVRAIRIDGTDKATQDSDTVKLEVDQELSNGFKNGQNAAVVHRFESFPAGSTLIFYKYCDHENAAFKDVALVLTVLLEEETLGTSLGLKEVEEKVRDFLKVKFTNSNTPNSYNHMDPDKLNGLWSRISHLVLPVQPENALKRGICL
# Epidermal growth factor receptor (Homo sapiens), sequence (P00533 whole entry, looked up): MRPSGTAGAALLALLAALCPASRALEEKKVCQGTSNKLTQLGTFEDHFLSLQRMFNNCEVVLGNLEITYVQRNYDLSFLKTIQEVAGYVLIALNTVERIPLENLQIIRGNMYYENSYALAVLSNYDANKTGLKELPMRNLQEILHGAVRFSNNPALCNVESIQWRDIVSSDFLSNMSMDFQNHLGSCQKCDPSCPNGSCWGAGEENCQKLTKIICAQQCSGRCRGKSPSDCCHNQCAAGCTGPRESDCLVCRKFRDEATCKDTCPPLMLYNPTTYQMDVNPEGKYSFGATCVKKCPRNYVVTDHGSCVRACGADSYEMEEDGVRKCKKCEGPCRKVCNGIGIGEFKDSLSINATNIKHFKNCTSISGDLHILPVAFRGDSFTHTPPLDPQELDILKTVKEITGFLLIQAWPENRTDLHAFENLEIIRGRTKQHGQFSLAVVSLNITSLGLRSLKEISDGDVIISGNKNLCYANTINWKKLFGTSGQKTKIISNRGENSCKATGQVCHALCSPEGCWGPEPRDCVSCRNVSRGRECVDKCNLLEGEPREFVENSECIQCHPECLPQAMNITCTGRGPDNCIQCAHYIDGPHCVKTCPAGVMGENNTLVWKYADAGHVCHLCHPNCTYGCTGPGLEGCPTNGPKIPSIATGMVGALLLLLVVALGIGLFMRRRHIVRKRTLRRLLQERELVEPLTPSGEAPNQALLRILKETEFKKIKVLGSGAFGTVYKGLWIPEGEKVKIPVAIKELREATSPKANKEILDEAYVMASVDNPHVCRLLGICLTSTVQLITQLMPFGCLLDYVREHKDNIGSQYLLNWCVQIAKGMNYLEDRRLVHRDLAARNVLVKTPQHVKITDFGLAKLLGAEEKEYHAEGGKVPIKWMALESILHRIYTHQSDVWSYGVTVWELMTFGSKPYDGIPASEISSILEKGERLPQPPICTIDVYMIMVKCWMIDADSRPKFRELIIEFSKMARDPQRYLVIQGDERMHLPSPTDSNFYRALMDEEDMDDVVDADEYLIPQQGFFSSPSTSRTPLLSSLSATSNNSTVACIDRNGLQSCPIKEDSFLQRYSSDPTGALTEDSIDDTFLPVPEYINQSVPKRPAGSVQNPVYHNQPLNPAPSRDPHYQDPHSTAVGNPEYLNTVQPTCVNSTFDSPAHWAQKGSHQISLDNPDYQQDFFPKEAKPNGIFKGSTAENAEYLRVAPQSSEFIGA
SMILES,composite z-score [1],composite z-score [2],composite z-score [3],z-score [4],composite z-score [5],composite z-score [6],composite z-score [7],composite z-score [8],composite z-score [9],composite z-score [10],composite z-score [11],z-score [12],composite z-score [13],composite z-score [14],composite z-score [15],composite z-score [16],composite z-score [17],composite z-score [18],composite z-score [19],composite z-score [20]
CCN1C(=O)[C@H]2[C@H]3[C@H](O)[C@H](O)CC(=NOC[C@@H](C)[C@H](OCc4ccccc4)C(C)C)[C@@H]3CC[C@H]2C1=O,1.16,-0.035,-0.171,0.879 (inactive),0.405,0.254,0.108,0.284,0.132,0.359,0.306,-1.47,0.358,0.809,0.484,-0.133,-0.262,0.124,0.329,0.234
COCC(=C=CC[C@@H](O)c1ccccc1OCCO)CCO,0.718,0.117,0.09,0.0385 (inactive),1.49,-0.0421,-0.423,0.135,0.335,0.706,0.692,-0.779,-0.0632,0.0775,0.119,-0.206,0.0796,-0.333,0.416,0.113
CC(C)=NOCc1cccc(-c2cc(-c3ccccc3)no2)c1,0.379,-0.208,-0.609,0.342 (inactive),0.637,0.787,-0.137,0.597,0.494,-0.21,0.332,-0.149,0.71,0.0463,-0.823,-0.0874,0.0952,-0.161,0.237,0.553
COC(=O)[C@@]1(Cc2ccc(F)cc2)[C@H]2c3cc(C(=O)N(C)C)n(Cc4ccc(OC)c(OC)c4)c3C[C@H]2CN1C(=O)c1ccccc1,-0.236,1.08,0.43,-3.2 (inactive),0.495,-1.21,0.278,-0.32,-0.686,0.939,0.0897,-1.44,-0.137,0.482,0.0167,0.0833,0.299,0.338,0.0894,0.0611
CC(C)=CCCC(C)=CCON=C1C[C@@H](O)[C@@H](O)[C@@H]2[C@@H]3C(=O)N(C[C@@H]4CCCO4)C(=O)[C@@H]3CC[C@@H]12,0.998,-0.364,-0.753,0.363 (inactive),1.33,1.29,1.15,1.37,1.37,1.52,1.38,0.398,0.763,-0.599,-1.4,-0.104,-0.243,-0.319,0.101,0.488
Cc1cc(C)c(-c2cc([C@H](C)ON=C3[C@H]4CCn5c(=O)n(-c6ccccc6)c(=O)n5[C@H]4[C@H](O)[C@@H]4O[C@H]34)on2)c(C)c1,0.167,-0.255,-0.48,2.01 (inactive),0.501,0.253,0.377,0.801,0.88,-0.0289,0.548,-4.92,0.59,0.0681,-0.386,0.0559,0.184,-0.0554,0.441,0.322
